Our source for the growth values is PubChem BioAssay (NCI).

About 83,000 compounds went through this panel and 20% of them were active in at least one assay; those are over-represented in the sample as a whole.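 Single-concentration screen, 48 h exposure, 96-well plates. Endpoint: percent growth. Below 10 = active.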 Unmarked numbers belong to inactive results. Active and inactive are the calls of the source.

For this experiment, the system named is HL-60(TB) leukemia. Kind of experiment: NCI-60 one-dose screen, 48 h (100 = growth as untreated, 0 = no growth, -100 = all killed). The conditions noted are these: 10 µM unless noted.
For the compound `CCN1C(=O)N(CC)C2SC(N/N=C/c3ccc(F)cc3)=NC21` (stereo not given), the growth is 2.85% (active).

On to `C=CCn1c(SCC(=O)Nc2ccc(C(=O)/C=C/c3ccc(Cl)cc3)cc2)nnc1-c1c[nH]c2ccccc12`, for which the growth was 87.5%.

Regarding `COC(=O)CCCNCCCn1ccc2cc(NCc3cccc(-c4ccccc4)c3C)ccc21`, the growth was 16.7%.

As to `COc1ccc(-c2nnc(SCc3ccc(O)c4ncccc34)o2)cc1`, the growth was 18.3%.

As for `CN1CCN(Cc2ccc(NC(=O)c3cncc(C#Cc4cnc5ccc(NCCO)nn45)c3)cc2C(F)(F)F)CC1`, the growth is -12.1% (active).
